Residue numbers refer to the chain shown, from its start.

Assay in all cases: PBM; 200 nM protein, PBS
Conditions in all cases: dsDNA, one strand shown

Experiment [1] addresses HOXB4 (Homo sapiens, UniProt P17483 148-234).
Experiment [2] has as its target T1, VENTX (Homo sapiens, UniProt O95231 78-163, R121Q).
T1 sequence: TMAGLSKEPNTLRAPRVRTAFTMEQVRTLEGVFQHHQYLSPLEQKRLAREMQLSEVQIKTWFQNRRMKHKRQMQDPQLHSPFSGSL

Experiment [3] addresses HOXA4 (Homo sapiens, UniProt Q00056 201-287, W262R).
Experiment [4] has as its target T2, VENTX (Homo sapiens, UniProt O95231 78-163, Y115F).
T2 sequence: T1 sequence with Y38F, Q44R

Experiment [5] deals with HOXA4 (Homo sapiens, UniProt Q00056 201-287, R217L).
Experiment [6] addresses HOXB4 (Homo sapiens, UniProt P17483 148-234, V174I).
For experiment [7], the target named is HOXA4 (Homo sapiens, UniProt Q00056 201-287).
The target in experiment [8] is HOXA4 (Homo sapiens, UniProt Q00056 201-287, W262F).
Experiment [9] deals with HOXA2 (Homo sapiens, UniProt O43364 129-215, R185T).
Experiment [10] concerns the target HOXA2 (Homo sapiens, UniProt O43364 129-215, R185K).
Experiment [11] addresses VAX1 (Homo sapiens, UniProt Q5SQQ9 86-172).
In experiment [12] the target is VAX1 (Homo sapiens, UniProt Q5SQQ9 86-172, T142I).
The target in experiment [13] is HOXA2 (Homo sapiens, UniProt O43364 129-215, Y150S).
Experiment [14] has as its target HOXA2 (Homo sapiens, UniProt O43364 129-215).
Experiment [15] concerns the target VAX1 (Homo sapiens, UniProt Q5SQQ9 86-172, K157R).

HOXB4 (Homo sapiens, UniProt P17483 148-234, V174I), sequence (P17483 148-234 V174I): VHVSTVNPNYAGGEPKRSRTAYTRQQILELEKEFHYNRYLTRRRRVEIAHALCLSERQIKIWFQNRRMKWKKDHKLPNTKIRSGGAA
HOXB4 (Homo sapiens, UniProt P17483 148-234), sequence (P17483 148-234): as the sequence (P17483 148-234 V174I) above, with I27V counted along it
HOXA4 (Homo sapiens, UniProt Q00056 201-287, W262R), sequence (Q00056 201-287 W262R): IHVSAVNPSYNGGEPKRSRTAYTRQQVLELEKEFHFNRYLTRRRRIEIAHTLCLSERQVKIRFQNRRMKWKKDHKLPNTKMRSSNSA
VAX1 (Homo sapiens, UniProt Q5SQQ9 86-172), sequence (Q5SQQ9 86-172): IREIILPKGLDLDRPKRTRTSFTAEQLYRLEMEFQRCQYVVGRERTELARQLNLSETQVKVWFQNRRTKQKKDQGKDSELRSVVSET
HOXA2 (Homo sapiens, UniProt O43364 129-215, R185K), sequence (O43364 129-215 R185K): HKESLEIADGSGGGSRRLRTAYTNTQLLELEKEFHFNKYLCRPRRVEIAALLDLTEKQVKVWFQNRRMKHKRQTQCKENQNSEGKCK
HOXA2 (Homo sapiens, UniProt O43364 129-215, Y150S), sequence (O43364 129-215 Y150S): as the sequence (O43364 129-215 R185K) above, with Y22S, K57R counted along it
HOXA4 (Homo sapiens, UniProt Q00056 201-287, R217L), sequence (Q00056 201-287 R217L): as the sequence (Q00056 201-287 W262R) above, with R17L, R62W counted along it
VAX1 (Homo sapiens, UniProt Q5SQQ9 86-172, K157R), sequence (Q5SQQ9 86-172 K157R): as the sequence (Q5SQQ9 86-172) above, with K72R counted along it
HOXA2 (Homo sapiens, UniProt O43364 129-215, R185T), sequence (O43364 129-215 R185T): as the sequence (O43364 129-215 R185K) above, with K57T counted along it
HOXA4 (Homo sapiens, UniProt Q00056 201-287), sequence (Q00056 201-287): as the sequence (Q00056 201-287 W262R) above, with R62W counted along it
HOXA4 (Homo sapiens, UniProt Q00056 201-287, W262F), sequence (Q00056 201-287 W262F): as the sequence (Q00056 201-287 W262R) above, with R62F counted along it
VAX1 (Homo sapiens, UniProt Q5SQQ9 86-172, T142I), sequence (Q5SQQ9 86-172 T142I): as the sequence (Q5SQQ9 86-172) above, with T57I counted along it
HOXA2 (Homo sapiens, UniProt O43364 129-215), sequence (O43364 129-215): as the sequence (O43364 129-215 R185K) above, with K57R counted along it

For CCATTAAG, the binding signal with HOXB4 [1] is 13 upbm affinity estimate (log intensity, higher = more binding, comparable within an allelic series); with VENTX [2], 11.8 upbm affinity estimate (log intensity, higher = more binding, comparable within an allelic series); with HOXA4 [3], 10.5 upbm affinity estimate (log intensity, higher = more binding, comparable within an allelic series); in the experiment with VENTX [4], 11.5 upbm affinity estimate (log intensity, higher = more binding, comparable within an allelic series); with HOXA4 [5], 11.8 upbm affinity estimate (log intensity, higher = more binding, comparable within an allelic series); with HOXB4 [6], 13.6 upbm affinity estimate (log intensity, higher = more binding, comparable within an allelic series). The binding signal with HOXA4 [7] was 13.7 upbm affinity estimate (log intensity, higher = more binding, comparable within an allelic series); with HOXA4 [8], 11.3 upbm affinity estimate (log intensity, higher = more binding, comparable within an allelic series).

As to CTAATGAC, the binding signal is 13.2 upbm affinity estimate (log intensity, higher = more binding, comparable within an allelic series) with HOXB4 [1]; 11.9 upbm affinity estimate (log intensity, higher = more binding, comparable within an allelic series) with VENTX [2]; 10.6 upbm affinity estimate (log intensity, higher = more binding, comparable within an allelic series) in the experiment with HOXA4 [3]; 11.9 upbm affinity estimate (log intensity, higher = more binding, comparable within an allelic series) with VENTX [4]; 13.1 upbm affinity estimate (log intensity, higher = more binding, comparable within an allelic series) in the experiment with HOXA2 [9]; 12.1 upbm affinity estimate (log intensity, higher = more binding, comparable within an allelic series) with HOXA4 [5]. The binding signal was 13.9 upbm affinity estimate (log intensity, higher = more binding, comparable within an allelic series) with HOXB4 [6]; 13.7 upbm affinity estimate (log intensity, higher = more binding, comparable within an allelic series) in the experiment with HOXA2 [10]; 13.9 upbm affinity estimate (log intensity, higher = more binding, comparable within an allelic series) with HOXA4 [7]; 13.3 upbm affinity estimate (log intensity, higher = more binding, comparable within an allelic series) in the experiment with VAX1 [11]; 13.2 upbm affinity estimate (log intensity, higher = more binding, comparable within an allelic series) with VAX1 [12]; 10.9 upbm affinity estimate (log intensity, higher = more binding, comparable within an allelic series) in the experiment with HOXA2 [13]. Besides, the binding signal with HOXA4 [8] was 12 upbm affinity estimate (log intensity, higher = more binding, comparable within an allelic series); with HOXA2 [14] it was 12.9 upbm affinity estimate (log intensity, higher = more binding, comparable within an allelic series); with VAX1 [15], 13.2 upbm affinity estimate (log intensity, higher = more binding, comparable within an allelic series).

Regarding ATCATTAA, the binding signal in the experiment with HOXB4 [1] is 13.5 upbm affinity estimate (log intensity, higher = more binding, comparable within an allelic series); in the experiment with VENTX [2], 11.7 upbm affinity estimate (log intensity, higher = more binding, comparable within an allelic series); with HOXA4 [3] it was 10.9 upbm affinity estimate (log intensity, higher = more binding, comparable within an allelic series); with VENTX [4], 11.7 upbm affinity estimate (log intensity, higher = more binding, comparable within an allelic series); in the experiment with HOXA2 [9], 13 upbm affinity estimate (log intensity, higher = more binding, comparable within an allelic series); with HOXA4 [5], 12.9 upbm affinity estimate (log intensity, higher = more binding, comparable within an allelic series). Besides, the binding signal was 14.2 upbm affinity estimate (log intensity, higher = more binding, comparable within an allelic series) with HOXB4 [6]; 13.5 upbm affinity estimate (log intensity, higher = more binding, comparable within an allelic series) with HOXA2 [10]; 14.2 upbm affinity estimate (log intensity, higher = more binding, comparable within an allelic series) in the experiment with HOXA4 [7]; 13.2 upbm affinity estimate (log intensity, higher = more binding, comparable within an allelic series) with VAX1 [11]; 13.2 upbm affinity estimate (log intensity, higher = more binding, comparable within an allelic series) with VAX1 [12]; 10.9 upbm affinity estimate (log intensity, higher = more binding, comparable within an allelic series) in the experiment with HOXA2 [13]. Moreover, the binding signal in the experiment with HOXA4 [8] was 12.5 upbm affinity estimate (log intensity, higher = more binding, comparable within an allelic series); in the experiment with HOXA2 [14], 12.7 upbm affinity estimate (log intensity, higher = more binding, comparable within an allelic series); with VAX1 [15], 13 upbm affinity estimate (log intensity, higher = more binding, comparable within an allelic series).

Take AGTCATTA: the binding signal is 13.1 upbm affinity estimate (log intensity, higher = more binding, comparable within an allelic series) with HOXB4 [1]; 11.7 upbm affinity estimate (log intensity, higher = more binding, comparable within an allelic series) in the experiment with VENTX [2]; 10.6 upbm affinity estimate (log intensity, higher = more binding, comparable within an allelic series) in the experiment with HOXA4 [3]; 11.7 upbm affinity estimate (log intensity, higher = more binding, comparable within an allelic series) in the experiment with VENTX [4]; 12.9 upbm affinity estimate (log intensity, higher = more binding, comparable within an allelic series) with HOXA2 [9]; 12.5 upbm affinity estimate (log intensity, higher = more binding, comparable within an allelic series) in the experiment with HOXA4 [5]. For the same sequence, the binding signal is 13.7 upbm affinity estimate (log intensity, higher = more binding, comparable within an allelic series) with HOXB4 [6]; 13.5 upbm affinity estimate (log intensity, higher = more binding, comparable within an allelic series) with HOXA2 [10]; 13.9 upbm affinity estimate (log intensity, higher = more binding, comparable within an allelic series) with HOXA4 [7]; 13.1 upbm affinity estimate (log intensity, higher = more binding, comparable within an allelic series) with VAX1 [11]; 13 upbm affinity estimate (log intensity, higher = more binding, comparable within an allelic series) in the experiment with VAX1 [12]; 10.9 upbm affinity estimate (log intensity, higher = more binding, comparable within an allelic series) with HOXA2 [13]. The binding signal is 12 upbm affinity estimate (log intensity, higher = more binding, comparable within an allelic series) in the experiment with HOXA4 [8]; 12.7 upbm affinity estimate (log intensity, higher = more binding, comparable within an allelic series) with HOXA2 [14]; 12.9 upbm affinity estimate (log intensity, higher = more binding, comparable within an allelic series) with VAX1 [15].

In the case of CGGGCTAG, the binding signal in the experiment with HOXB4 [1] was 7.46 upbm affinity estimate (log intensity, higher = more binding, comparable within an allelic series); with VENTX [2] it was 7.92 upbm affinity estimate (log intensity, higher = more binding, comparable within an allelic series); in the experiment with VENTX [4] it was 7.71 upbm affinity estimate (log intensity, higher = more binding, comparable within an allelic series); with HOXB4 [6] it was 7.53 upbm affinity estimate (log intensity, higher = more binding, comparable within an allelic series).

As for ACTAATGA, the binding signal in the experiment with HOXB4 [1] is 13.4 upbm affinity estimate (log intensity, higher = more binding, comparable within an allelic series); in the experiment with VENTX [2], 12.1 upbm affinity estimate (log intensity, higher = more binding, comparable within an allelic series); with HOXA4 [3], 10.8 upbm affinity estimate (log intensity, higher = more binding, comparable within an allelic series); in the experiment with VENTX [4], 12 upbm affinity estimate (log intensity, higher = more binding, comparable within an allelic series); in the experiment with HOXA2 [9] it was 13.3 upbm affinity estimate (log intensity, higher = more binding, comparable within an allelic series); with HOXA4 [5], 12.2 upbm affinity estimate (log intensity, higher = more binding, comparable within an allelic series). For the same sequence, the binding signal was 14 upbm affinity estimate (log intensity, higher = more binding, comparable within an allelic series) in the experiment with HOXB4 [6]; 13.6 upbm affinity estimate (log intensity, higher = more binding, comparable within an allelic series) with HOXA2 [10]; 14.1 upbm affinity estimate (log intensity, higher = more binding, comparable within an allelic series) with HOXA4 [7]; 13.5 upbm affinity estimate (log intensity, higher = more binding, comparable within an allelic series) with VAX1 [11]; 13.3 upbm affinity estimate (log intensity, higher = more binding, comparable within an allelic series) in the experiment with VAX1 [12]; 10.9 upbm affinity estimate (log intensity, higher = more binding, comparable within an allelic series) in the experiment with HOXA2 [13]. The binding signal is 12.3 upbm affinity estimate (log intensity, higher = more binding, comparable within an allelic series) with HOXA4 [8]; 12.9 upbm affinity estimate (log intensity, higher = more binding, comparable within an allelic series) with HOXA2 [14]; 13.3 upbm affinity estimate (log intensity, higher = more binding, comparable within an allelic series) with VAX1 [15].

As to GCGCAGCC, the binding signal with HOXB4 [1] is 7.53 upbm affinity estimate (log intensity, higher = more binding, comparable within an allelic series); in the experiment with HOXB4 [6], 7.57 upbm affinity estimate (log intensity, higher = more binding, comparable within an allelic series).

For the sequence CCTCATTA, the binding signal with HOXB4 [1] is 13.1 upbm affinity estimate (log intensity, higher = more binding, comparable within an allelic series); with VENTX [2], 11.6 upbm affinity estimate (log intensity, higher = more binding, comparable within an allelic series); with HOXA4 [3], 10.5 upbm affinity estimate (log intensity, higher = more binding, comparable within an allelic series); with VENTX [4], 11.8 upbm affinity estimate (log intensity, higher = more binding, comparable within an allelic series); with HOXA2 [9], 13.1 upbm affinity estimate (log intensity, higher = more binding, comparable within an allelic series); in the experiment with HOXA4 [5], 12.1 upbm affinity estimate (log intensity, higher = more binding, comparable within an allelic series). Further, the binding signal with HOXB4 [6] is 13.7 upbm affinity estimate (log intensity, higher = more binding, comparable within an allelic series); with HOXA2 [10], 13.4 upbm affinity estimate (log intensity, higher = more binding, comparable within an allelic series); in the experiment with HOXA4 [7] it was 13.8 upbm affinity estimate (log intensity, higher = more binding, comparable within an allelic series); with VAX1 [11] it was 13.6 upbm affinity estimate (log intensity, higher = more binding, comparable within an allelic series); with VAX1 [12], 13.3 upbm affinity estimate (log intensity, higher = more binding, comparable within an allelic series); with HOXA2 [13], 10.7 upbm affinity estimate (log intensity, higher = more binding, comparable within an allelic series). The binding signal is 11.5 upbm affinity estimate (log intensity, higher = more binding, comparable within an allelic series) in the experiment with HOXA4 [8]; 12.8 upbm affinity estimate (log intensity, higher = more binding, comparable within an allelic series) with HOXA2 [14]; 13.4 upbm affinity estimate (log intensity, higher = more binding, comparable within an allelic series) with VAX1 [15].

The values are drawn from publication PMC11006913.
